Values without a mark were called inactive. Inconclusive results are not listed. A call without a number means that no potency is given here. The source made the active and inactive calls. Unless noted, the call rests on the fitted dose curve; in most records, active means well fitted curve in the direction sought with a large enough effect in the repeat runs; inconclusive means weak or mixed curves; inactive means no such curve, though single readings can be large; an effect the other way counts as inactive or inconclusive.
Experiments:
[1] = qHTS assay to identify small molecule agonists of the hypoxia (HIF-1) signaling pathway (AID 1224846; active means well fitted activation curve with a large enough effect in the signal ratio in the repeat runs, not every such curve was filed as active; the % refers to the signal ratio)
How it was run: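 HRE-bla ME-180 cells (beta-lactamase reporter under hypoxia response element) were plated at 2,000 cells/well in medium with 0.5% dialyzed FBS, rested 5 hrs, then given compounds in DMSO for 17 hrs at 37C, 5% CO2. Reporter induction was read with CCF4-AM FRET substrate.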

[2] = qHTS assay to identify small molecule agonists of H2AX - cell viability counter screen (AID 1224847; calls by dose curve; further: potency means the concentration at half of the fitted maximal effect; nearly all actives have a fitted effect of over 30% in size)
How it was run: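 Read-out: CellTiter-Glo luminescence, 30 min RT. Cells: wild-type CHO-K1, 1000/well, 10% FBS, plated overnight at 37C. Treatment: 15 concentrations, 3 hr, 37C, 0.76% DMSO.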

[3] = qHTS assay to identify small molecule antagonists of the estrogen related receptor (ERR) signaling pathway from Tox21 library (AID 1224848); further: potency means the concentration at half of the fitted maximal effect; nearly all actives have a fitted effect of over 50% in size
How it was run: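 Cells: ERR line, 2,000/well; 6 h preincubation 37 C/5% CO2. Cpd in DMSO via pin tool; 18 h, 37 C. ONE-Glo, 30 min RT, luminescence.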

[4] = qHTS assay to identify small molecule agonists of the estrogen related receptor (ERR) signaling pathway from Tox21 library (AID 1224849; calls by dose curve; further: nearly all actives have a fitted effect of over 15% in size); conditions: ERR reporter cell line, ONE-Glo luciferase, 18 h; at 92.4 µM (top of the series) unless noted
How it was run: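 ERR reporter cell line (NTP) seeded, rested 6 h at 37 C/5% CO2, then pinned with Tox21 compounds in DMSO. After 18 h at 37 C, ONE-Glo luciferase luminescence was read following 30 min at room temperature.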

[5] = qHTS RealTime-Glo MT Cell Viability Assay in HepG2 cells - 24 hour (AID 1224867); further: nearly all actives have a fitted effect of over 50% in size
How it was run: (§1)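 Real-time, nonlytic viability: 600 HepG2 cells/well mixed with NanoLuc enzyme plus prosubstrate; 5 h settle, compound (DMSO) added by pintool; luminescence monitored over 40 h at 37 C.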

[6] = qHTS RealTime-Glo MT Cell Viability Assay in HEK293 cells - 32 hour (AID 1224868); further: nearly all actives have a fitted effect of over 50% in size; further: potency means the concentration at half of the fitted maximal effect
How it was run: (§2)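 Cells + reagent dispensed (600 cells/well, HEK293) → 5 h at 37 C/5% CO2 → 23 nL compound in DMSO pinned → 40 h at 37 C → luminescence read at 0, 8, 16, 24, 32, 40 h.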

[7] = A CellTox Green Cytotoxicity Assay to monitor cytotoxicity in HEK293 cells - 0 hour (AID 1224869); further: nearly all actives have a fitted effect of over 50% in size
How it was run: (§3)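 HEK293 cells premixed with CellTox Green dye were seeded at 600 cells/well and left 5 h at 37 C/5% CO2 before pin transfer of 23 nL compound in DMSO. Fluorescence from dye bound to dead-cell DNA was read during 40 h treatment.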

[8] = qHTS RealTime-Glo MT Cell Viability Assay in HepG2 cells - 40 hour (AID 1224870); further: nearly all actives have a fitted effect of over 50% in size
How it was run: (§4)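 HepG2 cells mixed with RealTime-Glo MT reagents (NanoLuc plus cell-permeant prosubstrate) were seeded at 600 cells/well, incubated 5 h at 37 C/5% CO2, then pinned with compounds in DMSO; nonlytic luminescence tracked viability during 40 h treatment.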

[9] = A CellTox Green Cytotoxicity Assay to monitor cytotoxicity in HEK293 cells - 40 hour (AID 1224871); further: nearly all actives have a fitted effect of over 45% in size; further: potency means the concentration at half of the fitted maximal effect
How it was run: as §3

[10] = qHTS RealTime-Glo MT Cell Viability Assay in HEK293 cells - 16 hour (AID 1224872); further: nearly all actives have a fitted effect of over 50% in size; further: potency means the concentration at half of the fitted maximal effect
How it was run: as §2

[11] = qHTS RealTime-Glo MT Cell Viability Assay in HepG2 cells - 8 hour (AID 1224873); further: nearly all actives have a fitted effect of over 55% in size
How it was run: as §4

[12] = qHTS RealTime-Glo MT Cell Viability Assay in HEK293 cells - 40 hour (AID 1224874); conditions: RealTime-Glo luminescence; max response: active compounds read low; further: nearly all actives have a fitted effect of over 50% in size; further: potency means the concentration at half of the fitted maximal effect
How it was run: (§5)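 HEK293 cells mixed with RealTime-Glo reagents (NanoLuc plus cell-permeant prosubstrate) at 600 cells/well, preincubated 5 h at 37 C/5% CO2, then given 23 nL compound in DMSO. Nonlytic luminescence from viable cells was read at 0, 8, 16, 24, 32 and 40 h.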

[13] = A CellTox Green Cytotoxicity Assay to monitor cytotoxicity in HEK293 cells - 24 hour (AID 1224875); further: nearly all actives have a fitted effect of over 45% in size
How it was run: as §3

[14] = A CellTox Green Cytotoxicity Assay to monitor cytotoxicity in HepG2 cells - 16 hour (AID 1224876); further: nearly all actives have a fitted effect of over 45% in size
How it was run: (§6)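 HepG2 cells were seeded together with the CellTox Green dye at 600 cells/well, left 5 h at 37 C/5% CO2, then given compounds in DMSO. Fluorescence from dye bound to dead-cell DNA was read repeatedly over 40 h of treatment at 37 C.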

[15] = qHTS RealTime-Glo MT Cell Viability Assay in HepG2 cells - 32 hour (AID 1224877); further: nearly all actives have a fitted effect of over 55% in size
How it was run: as §1

[16] = A CellTox Green Cytotoxicity Assay to monitor cytotoxicity in HepG2 cells - 24 hour (AID 1224878); further: nearly all actives have a fitted effect of over 45% in size; further: potency means the concentration at half of the fitted maximal effect
How it was run: as §6

[17] = A CellTox Green Cytotoxicity Assay to monitor cytotoxicity in HepG2 cells - 40 hour (AID 1224879); further: nearly all actives have a fitted effect of over 40% in size; further: potency means the concentration at half of the fitted maximal effect
How it was run: as §6

[18] = qHTS RealTime-Glo MT Cell Viability Assay in HEK293 cells - 0 hour (AID 1224880)
How it was run: as §5

[19] = qHTS assay to identify small molecule agonists of H2AX (AID 1224845; active means well fitted activation curve with a large enough effect in the signal ratio in the repeat runs, not every such curve was filed as active; the % refers to the signal ratio)
How it was run: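 Wild-type CHO-K1 cells plated overnight, then exposed 3 hr at 37C to compounds at 15 concentrations (0.76% DMSO). Lysed, then HTRF anti-pH2AX(S139)-cryptate/anti-H2AX-d2 detection after 24 hr at room temperature; emissions 665 and 620 nm.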

CCN(CC)c1ccc(C(=C2C=CC(=[N+](CC)CC)C=C2)c2cc(S(=O)(=O)O)ccc2S(=O)(=O)[O-])cc1
Potency [1]: inactive | Potency [2]: 22 µM (active) | Potency [3]: 11.9 µM (active) | activity change, positive = activation [4]: -45.9% [at 42.5 µM] | Potency [5]: inactive | Potency [6]: inactive | Potency [7]: inactive | Potency [8]: inactive | Potency [9]: inactive | Potency [10]: inactive | Potency [11]: inactive | max response [12]: 0.738% | Potency [13]: inactive | Potency [14]: inactive | Potency [15]: inactive | Potency [16]: inactive | Potency [17]: inactive | Potency [18]: inactive

C[C@H](CCC(=O)O)[C@H]1CC[C@H]2[C@@H]3CC[C@@H]4C[C@H](O)CC[C@]4(C)[C@H]3C[C@H](O)[C@]12C
Potency [19]: inactive | Potency [5]: inactive | Potency [7]: inactive | Potency [8]: inactive | Potency [10]: inactive | max response [12]: -23.1% | Potency [14]: inactive | Potency [15]: inactive | Potency [16]: inactive | Potency [17]: inactive | Potency [18]: inactive

CC(C)Cc1ccc(C(C)C(=O)OCc2ccccn2)cc1 (stereo not given)
Potency [1]: inactive | Potency [5]: inactive | Potency [7]: inactive | Potency [8]: inactive | Potency [11]: inactive | Potency [13]: inactive | Potency [14]: inactive | Potency [16]: inactive | Potency [17]: inactive | Potency [18]: inactive

C=C1C(=C/C=C2\CCC[C@]3(C)[C@@H]([C@H](C)/C=C/[C@@H](O)C4CC4)CC[C@@H]23)C[C@@H](O)C[C@@H]1O
Potency [19]: inactive | Potency [3]: 13.3 µM (active) | activity change, positive = activation [4]: -57.7% [at 42.5 µM] | Potency [6]: 16.9 µM (active) | Potency [7]: inactive | Potency [8]: inactive | Potency [10]: 19 µM (active) | Potency [11]: inactive | Potency [12]: 8.49 µM (active) | Potency [13]: inactive | Potency [16]: inactive | Potency [17]: inactive | Potency [18]: inactive

CC(=O)c1ccc2c(c1)N(CCCN1CCC(CCO)CC1)c1ccccc1S2
Potency [1]: inactive | Potency [5]: inactive | Potency [7]: inactive | Potency [8]: inactive | Potency [9]: 23.9 µM (active) | Potency [11]: inactive | Potency [12]: 21.3 µM (active) | Potency [13]: inactive | Potency [15]: inactive | Potency [16]: 23.9 µM (active) | Potency [17]: 23.9 µM (active) | Potency [18]: inactive

CCOC(=O)C1=C[C@]2(CC)CCCN3CCc4c(n1c1ccccc41)[C@@H]32
Potency [1]: inactive | Potency [5]: inactive | Potency [7]: inactive | Potency [8]: inactive | Potency [9]: inactive | Potency [10]: inactive | Potency [11]: inactive | max response [12]: -21.2% | Potency [13]: inactive | Potency [15]: inactive | Potency [18]: inactive
